Inconclusive results are not listed. Activity calls are given as the source filed them. Calls follow the shape of the dose curve; as a rule, active = well fitted activation curve with a large enough effect in the signal ratio in the repeat runs (not every such curve was filed as active); inconclusive = weak or mixed curves, or effect the other way; inactive = no such curve, though single readings can be large or run the other way; the % refers to the signal ratio.

The target in the assay is Peroxisome proliferator-activated receptor gamma (Homo sapiens) (UniProt P37231). The experiment in a line: qHTS assay to identify small molecule agonists of the peroxisome proliferator-activated receptor gamma (PPARg) signaling pathway (AID 743094). Conditions: HEK293H PPARg-UAS-bla, beta-lactamase FRET ratio, 17 h; series mostly up to 57 µM. In outline: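 HEK293H PPARg-bla cells, 5 h settle at 37C/5% CO2; compound (DMSO) 17 h, 37C; B/G FRET substrate 1 h RT; fluorescence intensity read-out. qHTS format.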
Chain of Peroxisome proliferator-activated receptor gamma (Homo sapiens) (P37231 whole entry, looked up): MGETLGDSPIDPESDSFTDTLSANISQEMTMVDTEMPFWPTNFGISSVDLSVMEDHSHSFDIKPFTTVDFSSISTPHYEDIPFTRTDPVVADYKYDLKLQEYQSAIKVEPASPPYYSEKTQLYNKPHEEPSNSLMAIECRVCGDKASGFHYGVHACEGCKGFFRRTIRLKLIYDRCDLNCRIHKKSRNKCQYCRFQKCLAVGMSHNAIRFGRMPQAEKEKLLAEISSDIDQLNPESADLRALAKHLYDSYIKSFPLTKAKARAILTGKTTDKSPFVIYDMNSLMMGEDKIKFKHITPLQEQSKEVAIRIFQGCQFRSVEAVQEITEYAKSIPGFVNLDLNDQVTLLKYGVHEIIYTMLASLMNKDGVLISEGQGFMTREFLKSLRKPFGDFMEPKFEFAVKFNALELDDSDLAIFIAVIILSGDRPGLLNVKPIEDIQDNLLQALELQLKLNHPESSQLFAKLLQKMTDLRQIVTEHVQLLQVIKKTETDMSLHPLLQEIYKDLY
(Quantitative high-throughput screening tests each substance at several concentrations.)
As for `CC(C)OC(=O)Nc1ccccc1`, the result was inactive.
For `COC(=O)c1ccccc1N`, the result was inactive.
For the molecule `OC(O)C(Cl)(Cl)Cl`, the result was inactive.
With `CC1C=[C-]C=C1.[C-]#[O+].[C-]#[O+].[C-]#[O+].[Mn]`, the outcome was inactive.
The value for `Clc1ccc(Cl)cc1` was “inactive”; that for `CC(=O)C=C(C)C` was “inactive”; that for `Cc1ccc(N)cc1N` was “inactive”.
The result for `O=S(=O)(c1ccc(Cl)cc1)c1cc(Cl)c(Cl)cc1Cl` reads “inactive”.
The value for `CCCCCCCCCl` was “inactive”.
Turning to `CCCN(CCC)c1c([N+](=O)[O-])cc(C(F)(F)F)cc1[N+](=O)[O-]`, the result was inactive.
The result for `CN(C)N=O` reads “inactive”.
Take `C#CCN(C)[C@H](C)Cc1ccccc1`: the result was inactive.
The result for `CCC(C)(CC)c1cc(NC(=O)c2c(OC)cccc2OC)on1` reads “inactive”; that for `O=C(NC(=O)c1c(F)cccc1F)Nc1cc(Cl)c(OC(F)(F)C(F)C(F)(F)F)cc1Cl` (stereo unspecified), “inactive”.
The result for `NCC(O)c1ccc(O)cc1` (stereo unspecified) reads “inactive”; that for `Clc1ccccc1Cl`, “inactive”; that for `CC(C)C1(C)N=C(c2nc3ccccc3cc2C(=O)O)NC1=O` (stereo unspecified), “inactive”.
The result for `Oc1ccccc1Cl` reads “inactive”; that for `ClCc1cccnc1`, “inactive”.
Consider `O=NN1CCCC1`, for which the result was inactive.
For the molecule `CCNc1nc(NC(C)C)nc(SC)n1`, the result was inactive.
The result for `CCCCCOC(=O)c1ccccc1C(=O)OCCCCC` reads “inactive”.
For the molecule `O=c1n(Cl)c(=O)n(Cl)c(=O)n1Cl`, the result was inactive.
For the molecule `COc1ccc2c3c1O[C@H]1[C@@H](O)C=C[C@H]4[C@@H](C2)N(C)CC[C@@]341`, the outcome was inactive.
The result for `Cc1cc(-c2cc(C)c(N)c(C)c2)cc(C)c1N` reads “inactive”; that for `CC(C)=C[C@@H]1[C@@H](C(=O)OCc2coc(Cc3ccccc3)c2)C1(C)C`, “inactive”.

These data come from PubChem BioAssay (Tox21).
